Experimental findings from PubChem BioAssay (NCI) are described below.

Common to all, as to assay: NCI-60 one-dose screen, 48 h (100 = growth as untreated, 0 = no growth, -100 = all killed)
What all share (conditions): 10 µM unless noted

For assay [1], the system named is HCT-15 colon.
The subject of assay [2] is HT29 colon.
The subject of assay [3] is SNB-75 CNS.
Assay [4] concerns SNB-19 CNS.
Assay [5] concerns U251 CNS.
For assay [6], the system named is PC-3 prostate.
Assay [7] concerns SK-MEL-5 melanoma.
For assay [8], the system named is UACC-62 melanoma.
In assay [9] the test system is LOX IMVI melanoma.
For assay [10], the system named is SK-MEL-28 melanoma.

Compounds without any hit were thinned out: in the full panel of roughly 83,000, 20% have a hit.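 Single-concentration screen, 48 h exposure, 96-well plates. Endpoint: percent growth. Below 10 = active.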 Values without a mark were called inactive. Calls of active or inactive are those of the source.

`CC1(C)CC[C@]2(C(=O)O)CC[C@]3(C)[C@H](CC[C@@H]4[C@@]5(C)CCC(=O)C(C)(C)[C@@H]5CC[C@]43C)[C@H]2[C@H]1OC(=O)C(F)(F)F`: the growth in assay [1] was -64% [100 µM] (active); in assay [2], -37.7% [100 µM] (active); in [3], -36.5% [100 µM] (active); in [4], -78.4% [100 µM] (active); in [5] it was -71.4% [100 µM] (active); in assay [6], -56.4% [100 µM] (active). The growth was -94.2% [100 µM] (active) in assay [7], -85.2% [100 µM] (active) in assay [8], -99.1% [100 µM] (active) in assay [9] and -58.5% [100 µM] (active) in assay [10].
As for `O=C(O)CC1CCCCC1c1ccccc1` (stereo not given), the growth is 97.8% in assay [1]; 101% in [2]; 106% in [3]; 106% in [4]; 105% in [5]; 90% in assay [6]. For the same compound, the growth was 105% in assay [7], 102% in assay [8], 103% in [9] and 119% in assay [10].
Regarding `COc1cc(/C=C/C(=O)/C=C/c2ccc(-n3ccnc3)cc2)ccc1O`, the growth in [1] was 82.2%; in assay [2], 3.46% (active); in [3] it was 62.3%; in assay [4], 76.9%; in assay [5] it was -0.424% (active); in assay [6], 62.4%. Also, the growth in assay [7] is 74%; in assay [8] it was 85.2%; in assay [9], -44% (active); in assay [10], 86.7%.
`C=C(C)[C@@H]1CC[C@]2(C)[C@H](C(=O)C=C3[C@@H]4C[C@](C)(C(=O)N5CCN(C)CC5)CC[C@]4(C)CC[C@]32C)[C@@]1(C)CCC#N`: the growth is -88.2% [100 µM] (active) in assay [1]; -53.2% [100 µM] (active) in [2]; -92.2% [100 µM] (active) in assay [3]; -95.8% [100 µM] (active) in [4]; -76.7% [100 µM] (active) in [5]; -65.9% [100 µM] (active) in assay [6]. Moreover, the growth was -94.6% [100 µM] (active) in assay [7], -88.9% [100 µM] (active) in assay [8], -93.6% [100 µM] (active) in [9] and -90.1% [100 µM] (active) in [10].
For `CSc1nc2c(c(=O)n1C)C1(C(=O)N(Cc3ccccc3)c3ccccc31)c1c(nc(SC)n(C)c1=O)N2`, the growth in assay [1] is 84%; in [2] it was 86.2%; in [3], 99%; in [4], 91.5%; in [5], 77.5%; in [6] it was 44.9%. Further, the growth in assay [7] is 93%; in assay [8], 93.6%; in [9], 101%; in [10], 104%.
With `O=C(Nc1cc(-c2cccnc2)nc(NCCCN2CCOCC2)n1)c1cc(Br)cc(C(F)(F)F)c1`, the growth in assay [1] is 6.87% (active); in assay [2], 8.99% (active); in assay [3], 72.1%; in assay [4], 69.6%; in assay [5], 33.1%; in assay [6], 57.7%. For the same compound, the growth in assay [7] is 3.78% (active); in assay [8], -6.13% (active); in assay [9], -16.8% (active); in assay [10], -49.8% (active).
For `CC[C@@H]1NC(=O)[C@@H]2CCCCN2C(=O)[C@@H]2CCCN2C(=O)[C@@H](NC(=O)[C@H](Cc2cc(F)cc(F)c2)NC(=O)Nc2ccc(C3CC3)cc2F)[C@H](C)OC(=O)[C@@H]2C[C@@H](C)CN2C1=O`, the growth in [1] was 4.6% (active); in assay [2], 4.98% (active); in assay [3] it was 10.4%; in assay [4], 15.7%; in assay [5] it was 24.5%; in [6] it was 12.5%. Besides, the growth in assay [7] was -45% (active); in [8] it was 7.28% (active); in assay [9], 16.4%; in assay [10] it was 13.5%.
Take `Cc1ccc2c(c1)C(C)Cc1c(Cl)ncnc1N2C` (stereo not given): the growth was 8.93% (active) in assay [1]; -8.76% (active) in assay [2]; 50.3% in assay [3]; 30.4% in assay [4]; 17.9% in [5]; 14.1% in assay [6]. Moreover, the growth is -86.7% (active) in [7], 7.38% (active) in [8], -58.1% (active) in [9] and 27.1% in assay [10].
`CCCCCCCCCCCCCCNC(=O)Nc1ccc(Cl)c(Cl)c1`: the growth in assay [1] is 16.9%; in assay [2], 46.6%; in assay [3] it was 53.7%; in assay [4], 56.3%; in assay [5], 19.8%; in assay [6], 16.7%. Besides, the growth in assay [7] was 51.3%; in assay [8] it was 33.6%; in [9], 7.74% (active); in assay [10], 60.9%.
In the case of `COc1cc(-c2nc(SCCC(C)C)nc(Nc3ccc(S(N)(=O)=O)cc3)c2C#N)cc(OC)c1OC`, the growth is 14% in assay [1]; 2.83% (active) in assay [2]; 47.6% in [3]; 54.3% in assay [4]; 31.5% in assay [5]; 9.42% (active) in assay [6]. Further, the growth in assay [7] was 37.4%; in assay [8], 45.7%; in assay [9], 5.65% (active); in assay [10], 59.1%.
As for `CCN(CC)CCCC(C)Nc1c2ccc(C)cc2nc2ccc(OC)cc12` (stereo not given), the growth in assay [1] is 18.2%; in assay [2] it was -26.1% (active); in assay [3], 41%; in [4] it was 43.7%; in assay [5], 31.2%; in assay [6], 30.9%. In addition, the growth in assay [7] was 82.1%; in [8], 74.4%; in assay [9], -70.8% (active); in [10], 62.1%.
As to `CCCOc1ccc(-c2nc(-c3ccc(N)cc3)cs2)cc1`, the growth in assay [1] was 89.9%; in [2], 96.7%; in [3], 98%; in assay [4], 96.6%; in [5], 107%; in [6] it was 94.6%. Besides, the growth in assay [7] is 100%; in assay [8], 97%; in assay [9], 110%; in assay [10] it was 132%.
Turning to `COc1ncc(-c2ccc3nccc(C#CCCCCC(=O)O)c3c2)cc1NS(=O)(=O)c1ccc(F)cc1F`, the growth was 27.7% in assay [1]; 16.1% in assay [2]; -12.5% (active) in assay [3]; 31.1% in assay [4]; 31.6% in assay [5]; 19.8% in [6]. Moreover, the growth is 10.3% in [7], -12.6% (active) in assay [8], 28.2% in assay [9] and 7.69% (active) in assay [10].
